Where “and” joins values, the source holds several entries; their conditions need not be identical. Equal entries are not always repeated. Compounds without any hit were thinned out: in the full panel of roughly 83,000, 20% have a hit.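 Negative percent growth values reflect cell death: -40 means 40% of the cells present at the start died, and -100 means all died.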 Calls of active or inactive are those of the source. Rule for the calls: active = growth percent below 10; inactive = the rest.
What was measured:
Assay in all cases: NCI-60 one-dose screen, 48 h (100 = growth as untreated, 0 = no growth, -100 = all killed)
Conditions in all cases: 10 µM unless noted
EKVX NSCLC = tested on: EKVX NSCLC
SN12C renal = tested on: SN12C renal
UO-31 renal = tested on: UO-31 renal
TK-10 renal = tested on: TK-10 renal
ACHN renal = tested on: ACHN renal
CAKI-1 renal = tested on: CAKI-1 renal
A498 renal = tested on: A498 renal
CCRF-CEM leukemia = tested on: CCRF-CEM leukemia
MOLT-4 leukemia = tested on: MOLT-4 leukemia
SR leukemia = tested on: SR leukemia
RPMI-8226 leukemia = tested on: RPMI-8226 leukemia
OVCAR-8 ovarian = tested on: OVCAR-8 ovarian
OVCAR-5 ovarian = tested on: OVCAR-5 ovarian
OVCAR-4 ovarian = tested on: OVCAR-4 ovarian
SK-OV-3 ovarian = tested on: SK-OV-3 ovarian
IGROV1 ovarian = tested on: IGROV1 ovarian
OVCAR-3 ovarian = tested on: OVCAR-3 ovarian
HS 578T breast = tested on: HS 578T breast
NCI/ADR-RES ovarian = tested on: NCI/ADR-RES ovarian
SK-MEL-2 melanoma = tested on: SK-MEL-2 melanoma

| Compound | growth (EKVX NSCLC) | growth (SN12C renal) | growth (UO-31 renal) | growth (TK-10 renal) | growth (ACHN renal) | growth (CAKI-1 renal) | growth (A498 renal) | growth (CCRF-CEM leukemia) | growth (MOLT-4 leukemia) | growth (SR leukemia) | growth (RPMI-8226 leukemia) | growth (OVCAR-8 ovarian) | growth (OVCAR-5 ovarian) | growth (OVCAR-4 ovarian) | growth (SK-OV-3 ovarian) | growth (IGROV1 ovarian) | growth (OVCAR-3 ovarian) | growth (HS 578T breast) | growth (NCI/ADR-RES ovarian) | growth (SK-MEL-2 melanoma) |
| --- | --- | --- | --- | --- | --- | --- | --- | --- | --- | --- | --- | --- | --- | --- | --- | --- | --- | --- | --- | --- |
| OC(COc1cccc2ccccc12)CN1CCN(c2ccc(Cl)cc2)CC1 (centres undefined) | 108% (inactive) and 94.9% (inactive) | 98.5% (inactive) and 97.8% (inactive) | 80.2% (inactive) and 63.6% (inactive) | 70.8% (inactive) and 101% (inactive) | 68.6% (inactive) and 102% (inactive) | 85.5% (inactive) | 92.3% (inactive) and 77% (inactive) | 83.3% (inactive) | 110% (inactive) | 113% (inactive) and 75.2% (inactive) | 68.2% (inactive) | 79.8% (inactive) and 87.1% (inactive) | 84.1% (inactive) and 87.3% (inactive) | 35.2% (inactive) and 92.1% (inactive) | 88.8% (inactive) and 100% (inactive) | 103% (inactive) and 84.8% (inactive) | 83.2% (inactive) and 116% (inactive) | 68% (inactive) and 116% (inactive) | 88.6% (inactive) and 83.4% (inactive) | – |
| O=C(Nc1cccc(-n2ccc3c(NC(=O)c4ccccc4)nccc32)c1)c1ccc(Cl)c(C(F)(F)F)c1 | 38% (inactive) and 87.3% (inactive) | -40% (active) and 64.5% (inactive) | 7.05% (active) and 75.7% (inactive) | 93.1% (inactive) | 13% (inactive) and 53.5% (inactive) | -66.7% (active) and 42.8% (inactive) | 15.3% (inactive) and 75.5% (inactive) | -25.3% (active) and 40.3% (inactive) | -4.82% (active) and 10.3% (inactive) | -21.7% (active) and 4.99% (active) | -47.6% (active) and 32.3% (inactive) | 44.6% (inactive) | 16.2% (inactive) and 76.5% (inactive) | 6.88% (active) and 70.1% (inactive) | 11.8% (inactive) and 70.6% (inactive) | 4.27% (active) and 56.4% (inactive) | -86.6% (active) and 51.6% (inactive) | 90.1% (inactive) | -33% (active) and 58.4% (inactive) | – |
| OCCN1CCN(CCCN2c3ccccc3Sc3ccc(Cl)cc32)CC1 | 66.8% (inactive) | 50.2% (inactive) and 72.8% (inactive) | – | 47.8% (inactive) and 75.4% (inactive) | 62.3% (inactive) and 76.1% (inactive) | 47.9% (inactive) and 68.8% (inactive) | – | 40.6% (inactive) and 55.9% (inactive) | 47.9% (inactive) and 53.3% (inactive) | 36.6% (inactive) | 37.6% (inactive) and 68.9% (inactive) | 89.3% (inactive) and 107% (inactive) | 61.3% (inactive) and 90.7% (inactive) | 74.2% (inactive) and 69.8% (inactive) | 70% (inactive) and 87.5% (inactive) | 47.7% (inactive) and 57.8% (inactive) | 83% (inactive) and 81.5% (inactive) | 63.1% (inactive) and 72.3% (inactive) | 60.9% (inactive) and 76% (inactive) | 46.5% (inactive) and 74.9% (inactive) |
| NC(=S)NS(=O)(=O)c1ccc(N)cc1 | – | 109% (inactive) | 88.1% (inactive) | 110% (inactive) | 96.5% (inactive) | 94.8% (inactive) | 82.8% (inactive) | 106% (inactive) | 101% (inactive) | 96.5% (inactive) | 110% (inactive) | 99.4% (inactive) | 106% (inactive) | 113% (inactive) | 108% (inactive) | 107% (inactive) | 123% (inactive) | 101% (inactive) | 104% (inactive) | 109% (inactive) |
| Cc1cc(N=Nc2ccc(C)c(N=Nc3cc(C)c(N)cc3N)c2)c(N)cc1N | 67.1% (inactive) and 72.3% (inactive) | 95.6% (inactive) and 85.7% (inactive) | 63.9% (inactive) and 51.5% (inactive) | 93.7% (inactive) and 92.3% (inactive) | 84.4% (inactive) and 81.8% (inactive) | 78.2% (inactive) and 78.7% (inactive) | 93.8% (inactive) and 85.9% (inactive) | 84.5% (inactive) and 61.3% (inactive) | 64.4% (inactive) and 61.8% (inactive) | 97.9% (inactive) and 35.1% (inactive) | 43.6% (inactive) and 88.2% (inactive) | 98.9% (inactive) and 102% (inactive) | 92.5% (inactive) and 86.8% (inactive) | 86.6% (inactive) and 75.5% (inactive) | 91% (inactive) and 95.2% (inactive) | 36.8% (inactive) and 53.5% (inactive) | 89.3% (inactive) and 63.1% (inactive) | 89.4% (inactive) and 88.8% (inactive) | 92.4% (inactive) and 84% (inactive) | – |
| CCN(CC)CCNc1cc(-c2cccc(OC(F)(F)F)c2)nc2ccc(N3CCCC3)cc12 | 73.5% (inactive) and 59.5% (inactive) and 42.8% (inactive) | 3.62% (active) and 3.14% (active) and 38.1% (inactive) | 10.4% (inactive) and -12.9% (active) and 29.7% (inactive) | 74.5% (inactive) and 19.1% (inactive) and 40.1% (inactive) | 24.4% (inactive) and 12.9% (inactive) and 27.7% (inactive) | 49.1% (inactive) and 34.2% (inactive) and 23.1% (inactive) | 71.2% (inactive) and 4.86% (active) and 50.8% (inactive) | -30.4% (active) and -4.6% (active) and 2.25% (active) | -19.7% (active) and -14.3% (active) and 3.16% (active) | -29.4% (active) and -36.8% (active) and -10.8% (active) | -53.3% (active) and -33.8% (active) and 14.6% (inactive) | 39.7% (inactive) and 2.29% (active) and 22.4% (inactive) | 50.6% (inactive) and 5.44% (active) and 34.6% (inactive) | 59.3% (inactive) and 44.7% (inactive) and 30% (inactive) | 52.6% (inactive) and 10.9% (inactive) and 53.6% (inactive) | -14.8% (active) and 6.93% (active) and 25.2% (inactive) | 75.8% (inactive) and -2.31% (active) and 47.2% (inactive) | 66.4% (inactive) and -7.2% (active) and 38.9% (inactive) | 9.79% (active) and -16.8% (active) and 25.2% (inactive) | – |
| O=C(Oc1cccc(OC(=O)c2ccccc2)c1)c1ccccc1 | 102% (inactive) and 104% (inactive) | 97.8% (inactive) and 99.4% (inactive) | 50.4% (inactive) and 90.9% (inactive) | 133% (inactive) and 85.7% (inactive) | 103% (inactive) and 99.7% (inactive) | 102% (inactive) and 96.7% (inactive) | 99.2% (inactive) and 91.2% (inactive) | 80.4% (inactive) and 107% (inactive) | 85% (inactive) and 91.3% (inactive) | 94.4% (inactive) | 69.9% (inactive) and 104% (inactive) | 110% (inactive) | 92.7% (inactive) and 102% (inactive) | 97.3% (inactive) and 92.1% (inactive) | 126% (inactive) and 97.4% (inactive) | 109% (inactive) | 76.3% (inactive) and 101% (inactive) | 78.4% (inactive) and 102% (inactive) | 95.5% (inactive) and 97.7% (inactive) | – |
| CN1C(=O)C(N=Nc2ccc([N+](=O)[O-])cc2)SC1=S (centres undefined) | 117% (inactive) and 82% (inactive) | 62.4% (inactive) and 69.3% (inactive) | – | 86.8% (inactive) and 101% (inactive) | 51.8% (inactive) and 56.5% (inactive) | 103% (inactive) and 75.3% (inactive) | 85.5% (inactive) and 89.6% (inactive) | – | 76.7% (inactive) and 70.5% (inactive) | – | 32.7% (inactive) and 10.8% (inactive) | 70.7% (inactive) and 72.4% (inactive) | 56.2% (inactive) and 51.5% (inactive) | 65.8% (inactive) and 76.7% (inactive) | 66.6% (inactive) and 69.2% (inactive) | – | 59.3% (inactive) and 62.7% (inactive) | – | 45.7% (inactive) and 15.5% (inactive) | 52.2% (inactive) and 60.1% (inactive) |
| N=C1N=C(N)CS1 | – | 99.9% (inactive) | – | 131% (inactive) | 116% (inactive) | 96.5% (inactive) | 90.7% (inactive) | 104% (inactive) | 99.1% (inactive) | 99.2% (inactive) | 107% (inactive) | 99.9% (inactive) | 109% (inactive) | 99.8% (inactive) | 109% (inactive) | 105% (inactive) | 106% (inactive) | 109% (inactive) | 113% (inactive) | 116% (inactive) |
| CCOC(=O)c1sc(N)nc1-c1ccccc1 | – | 104% (inactive) | 85.4% (inactive) | 99% (inactive) | 93.7% (inactive) | 103% (inactive) | 94.5% (inactive) | 97.7% (inactive) | 96.1% (inactive) | 90.2% (inactive) | 99.1% (inactive) | 108% (inactive) | 90.9% (inactive) | 106% (inactive) | 93.7% (inactive) | 101% (inactive) | 108% (inactive) | 106% (inactive) | 104% (inactive) | 95.9% (inactive) |
